These entries were drawn from the full list.
aSyn 5UTR act – Activators via SNCA 5'UTR binding, MLPCN; alpha-synuclein 5'UTR reporter, activators screen; activity score, % (tested at 7.5 µM), hits read low; 300,000 compounds, 7.1% hits; in the data active means activity score below about -60%
* marks the source's active call; other numbers are inactive results.

SMILES | aSyn 5UTR act
O=C1c2ccccc2C(Nc2ccc3c(c2)OCCO3)N1Cc1ccc2c(c1)OCO2 (configuration not stated) | -72*
CC1=Nc2ccccc2/C1=C/c1sc(=N)n(-c2nccs2)c1O | 63
O=C(COc1ccccc1Cl)N1CCc2ccccc2C1 | -91*
O=C(Nc1ccc(F)cc1Cl)c1ccc2c(=O)n3c(nc2c1)CCC3 | -109*
O=[N+]([O-])c1cccc(N/N=C/c2cccc3ccccc23)c1 | -91*
Cc1ccc(C(=O)Nc2cccc(-c3ccc(N4CCOCC4)nn3)c2)cc1[N+](=O)[O-] | -76*
COCc1nc(-c2ccc(-c3ccccc3)nc2OC)no1 | -100*
O=C(O)c1ccc2c3n(nc2c1)-c1ccc(Cl)cc1CO3 | -161*
COc1cc(C2Nc3cc(Cl)c(S(N)(=O)=O)cc3S(=O)(=O)N2)ccc1OCc1ccccc1 (configuration not stated) | -147*
O=C(N/N=C/c1ccc(OC(=O)c2cccs2)cc1)c1cccc(F)c1 | -97*
COc1cc(/C=C2/SC(=S)N(CC3CCCO3)C2=O)ccc1O (configuration not stated) | -95*
COc1ccc(/C=C/C(=O)NC2=NCCS2)cc1OC | -148*
COc1ccc(-c2csc(NC(=O)c3ccc(C(C)(C)C)cc3)c2C(=O)O)cc1 | 43
Cc1ccc(NC(=O)COc2ccc(C3SCCS3)cc2)cc1 | -69*
CN(C(=O)Nc1cnc2ccccc2c1)c1ccccc1 | -89*
O=C(CNC(=O)c1ccco1)Nc1ccc(Br)cc1 | -142*
CC(C)N1CN=C(Nc2nc3ccccc3o2)NC1 | -70*
Cc1ccc(C(=O)CC(=O)c2ccc(C)cc2O)cc1 | -95*
COc1ccc2oc(C(=O)NCC3CCCO3)c(C)c2c1 (configuration not stated) | -126*
Cc1csc(NC(=O)c2cn3ccccc3n2)n1 | 82
COc1ccccc1CCC(=O)Nc1ncc(C)s1 | -83*
CC1CCc2c(sc(NC(=O)COC(=O)C3CCCO3)c2C#N)C1 (configuration not stated) | -68*
O=C(COC(=O)c1ccc(O)cc1O)c1ccc(Cl)cc1 | -96*
O=C(Nc1ncc2c(n1)CC(c1ccco1)CC2=O)c1ccccc1 (configuration not stated) | -72*
C=CCN1/C(=C2/SC(=S)N(C)C2=O)Sc2ccccc21 | -65*
SMILES | aSyn 5UTR act
Cc1ccc(Nc2nc(CSc3nnc(-c4ccccc4)n3C)cs2)cc1 | -68*
Cc1cccc(CCNc2nc3ccc(C)cc3n3cnnc23)c1 | -156*
COc1cc(/C(C)=N/Nc2ccc(C(=O)O)cc2)cc(OC)c1OC | -101*
COc1cccc(/C=N/NC(=S)Nc2cccc(C(=O)O)c2)c1O | 55
O=[N+]([O-])c1cccc(-c2ccc(C(=S)N3CCOCC3)o2)c1 | -107*
c1cnc2c(SCc3ccc(-c4nnco4)cc3)cccc2c1 | -82*
O=C1Nc2ccccc2/C1=N/c1sc2c(c1C(=O)NCCc1ccccc1)CCCC2 | -87*
Cc1ccccc1OCC(=O)Nc1ccc(N2CCN(C)CC2)c(Cl)c1 | -140*
Cc1nc(N2CCN(C(=O)c3ccco3)CC2)nc2c1C(=O)CCC2 | -121*
CSC1=NC2(CCCCC2)CC12C=CC(=O)C=C2 | -63*
O=C(CSc1ncnc2c(-c3ccc(Cl)cc3)nsc12)c1ccccc1 | -98*
O=C1c2ccccc2C(=O)N1CCc1ccccc1 | -70*
COc1ccc2c(=O)c3c(=O)n(-c4ccccc4)c(-c4ccc(C)cc4)nc3oc2c1 | -79*
Cc1ccc(CNc2ccc3c(c2)nc(C)n3C)cc1 | -64*
CNc1oc(-c2cccc3ccccc23)nc1C#N | -105*
CCNC(=O)COc1ccc(-c2ccccc2)cc1 | -116*
Nc1cccc2c1C(=O)N(CCOc1ccc(F)cc1)C2=O | -118*
O=C(O)c1ccccc1-c1csc(-c2ccccc2)n1 | -118*
COc1ccc(NC(=O)CN2CCC(C)CC2)c([N+](=O)[O-])c1 | -68*
C=C(C)CNC(=S)N/N=C/c1ccc(N2CCOCC2)cc1 | -64*
CN(C)c1ccc(C2Nc3ccccc3C(=O)N2CCCN2CCOCC2)cc1 (configuration not stated) | -120*
Cc1ccc(/C=C2\SC(=S)N(CCCC(=O)Nc3ccccn3)C2=O)cc1 | 107
Cc1[nH]c2ccccc2c1C(=O)COc1ccccc1 | -113*
COc1ccccc1N=c1oc2cc(O)ccc2cc1C(N)=O | -74*
CCOC(=O)c1ccc2[nH]c(C)c(C)c2c1 | -86*
SMILES | aSyn 5UTR act
COc1cccc(C(=O)Nc2ccc3nc4n(c(=O)c3c2)CCCC4)c1 | -76*
O=C(Nc1ccc(N2CCOCC2)c(Cl)c1)C1CCCCC1 | -69*
O=C(CCS(=O)(=O)c1ccccc1)NC12CC3CC(CC(C3)C1)C2 | -179*
CCCc1nc2oc3c(NCCCN(C)C)ncnc3c2c2c1CCCC2 | 108
COc1ccc2nc3oc(C(=O)N4CCCCC4)cc3cc2c1 | -192*
O=C(NCCCn1ccnc1)c1cc(-c2cccs2)on1 | -294*
O=C(Nc1cc2c(ccc3ccccc32)oc1=O)C1CCCCC1 | -62*
